Measured values from PubChem BioAssay (NCI).
“And” between values parts separate entries of the source, which are not always exact repeats. Equal entries are not always repeated. About 79,000 compounds went through this panel and 15% of them were active in at least one assay; those are over-represented in the sample as a whole. The source made the active and inactive calls. Cut-off read from the data, not from the text of the source: active = growth inhibition above about 70%; inactive = the rest.

What was measured:
[1] = NCI Yeast Anticancer Drug Screen. Data for the rad50 strain (AID 155);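 note: 0% = growth of vehicle-only cultures of the same strain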; conditions: S. cerevisiae rad50 strain growth inhibition; at 50.0 µM; active compounds read high
Outline: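 Inhibition values express reduced yeast growth in compound-treated cultures relative to vehicle-treated controls.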

[2] = NCI Yeast Anticancer Drug Screen. Data for the mec2-1 strain (AID 157); conditions: S. cerevisiae mec2-1 strain, at 50.0 µM, active compounds read high
Outline: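 Vehicle-treated cultures served as reference for growth inhibition of compound-exposed mec2-1 yeast.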

[3] = NCI Yeast Anticancer Drug Screen. Data for the sgs1 mgt1 strain (AID 161);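 note: 0% = growth of cultures given vehicle only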; conditions: S. cerevisiae sgs1 mgt1 strain, at 50.0 µM, active compounds read high
Outline: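 Genetically altered yeast, compound exposure, growth inhibition relative to vehicle.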

[4] = NCI Yeast Anticancer Drug Screen. Data for the cln2 rad14 strain (AID 165);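 note: 0% = growth equal to vehicle treated cultures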; conditions: S. cerevisiae cln2 rad14 strain, at 50.0 µM, active compounds read high
Outline: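 Each compound was tested on cln2 rad14 yeast. Inhibition of growth was calculated against vehicle-exposed controls.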

[5] = NCI Yeast Anticancer Drug Screen. Data for the bub3 strain (AID 167); conditions: S. cerevisiae bub3 mutant strain, at 50.0 µM, active compounds read high
Outline: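 Steps: expose the mutant yeast strain to compound; grow alongside vehicle-treated cultures; measure growth; express inhibition against the vehicle cultures.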

[6] = NCI Yeast Anticancer Drug Screen. Data for the mlh1 rad18 strain (AID 175); conditions: S. cerevisiae mlh1 rad18 strain growth inhibition; at 50.0 µM; active compounds read high
Outline: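 Vehicle-treated cultures served as the reference for growth inhibition in a yeast strain carrying DNA damage repair alterations exposed to each compound.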

Measured: growth inhibition

CCCCSCCC(N)P(=O)(O)O (configuration not stated)
inactive: [1] -68.8% | [2] -62.4% | [3] -42.4% | [4] 2.8% | [5] -15.2% | [6] -44.1%

CCCCOC(=O)C(O)CF (configuration not stated)
inactive: [1] -25.2% | [2] -10.1% | [3] -0.25% | [4] 1.6% | [5] 1.05% | [6] -29.6%

CC(N)CN.CC(N)CN.[Cl-].[O]=[Os+2]=[O] (configuration not stated)
inactive: [1] -31% | [2] -13.4% | [3] -16.6% | [4] 2.05% | [5] -16.1% | [6] -13.6%

Cc1sc2cccc[n+]2c1C
inactive: [1] 5.85% | [2] -12.9% | [3] -8.95% | [4] -8.95% | [5] -3.4% | [6] -14.4%

C[C@]12CC[C@H](O)C[C@H]1CC[C@@H]1[C@@H]2CC[C@]2(C)[C@@H](C3=CC(=O)OC3)[C@@H](O)C[C@]12O
inactive: [1] -6.05% | [2] -15.8% | [3] 2.35% | [4] -16.8% | [5] -0.15% | [6] 8.1%

CC[N+](CC)(CC)CC
inactive: [1] -16.7% and -6.2% | [2] 2.1% and -17.7% | [3] 6.6% and -1.6% | [4] -10.4% and 2.05% | [5] 0.8% and -1.3% | [6] -15.8% and -4.9%

CSP(=S)(SC(C)C)SC(C)C
inactive: [1] 13.7% | [2] 5.75% | [3] 13.2% | [4] 3.8% | [5] 0.5% | [6] 29.3%

Cc1cc(N(CCCl)CCCl)ccc1CN1CCCN(Cc2ccc(N(CCCl)CCCl)cc2C)C1c1cc(O)cc(Br)c1
inactive: [1] 43% | [2] 24.5% | [3] 35.4% | [4] -2.55% | [5] 9.3% | [6] 37.9%

CCC1=C(CC2NCCc3cc(OC)c(OC)cc32)CC2c3ccccc3CCN2C1 (configuration not stated)
inactive: [1] -16.8% | [2] -26.5% | [3] -42.7% | [4] -9.75% | [5] -22.8% | [6] -16.3%

CC12OC1(C)C1C(=O)OCC1C2=O (configuration not stated)
inactive: [1] 3.4% | [2] 3.6% | [3] -3.45% | [4] 3.95% | [5] 3% | [6] -0.95%

CC(CC(C)(C)C)C(=O)Cl (configuration not stated)
inactive: [1] 7.85% | [2] -2.7% | [3] 5.35% | [4] 10.9% | [5] 4.15% | [6] 23.4%

NC(N)=Nc1c(N)ncnc1N
inactive: [1] -4.9% | [2] 6.2% | [3] 4.4% | [4] -2.65% | [5] -0.8% | [6] -4.45%

CC(=O)Nc1ncc2ccccc2c1-c1ccc(NC(=O)CCN(CCCl)CCCl)cc1
inactive: [2] -0.45% | [3] 12.2% | [4] -30.1% | [5] 17.6% | [6] -9.2%
active: [1] 84.5%

C=C1CCC2CC1C2(C)C (configuration not stated) (tested in a mixture with another compound)
inactive: [1] 7.95% | [2] -14.2% | [3] -5.7% | [4] -2.7% | [5] 5.85% | [6] -23.9%

CN(C)C(=O)Oc1c(Cl)cccc1Cl
inactive: [1] 28.4% | [2] 24.4% | [3] 5.65% | [4] 10.5% | [5] 36.8% | [6] 14.1%

c1ccc2c(c1)Nc1ccccc1S2
inactive: [1] 41% | [2] 10.1% | [3] 17.9% | [4] 28.4% | [5] 28.5% | [6] 34.2%

O=P1(N(CCCl)CCCl)Nc2cc3ccccc3cc2N1
inactive: [1] -5.65% | [2] -15.7% | [3] -4.45% | [4] -108% | [5] -15.5% | [6] -14.6%

CC(C)(C)C1=CC(=C(P(=O)(O)O)P(=O)(O)O)C=C(C(C)(C)C)C1=O
inactive: [1] -32.6% | [2] -12.7% | [3] -49.5% | [4] -21.9% | [5] -47.8% | [6] -34.5%

Cc1ccc(CCl)c(O)c1
inactive: [1] -25.7% | [2] -14.6% | [3] -6% | [4] -12.5% | [5] 7.1% | [6] -0.8%

[N-]=[N+]=NC1=C(N=[N+]=[N-])c2cccc3cccc(c23)C1=O
inactive: [1] 46.3% | [2] 29.1% | [3] 55.3% | [4] 55.6% | [5] 21.1%
active: [6] 81.9%

O=C1[C@@H]2[C@H](C(=O)N1c1ccccc1)[C@H]1CC[C@H]2N1C(=O)c1ccccc1
inactive: [1] 18.9% | [2] 17.4% | [3] 2.2% | [4] 2.75% | [5] 13.2% | [6] 6.5%

O=C1NCCCCC1Cl (configuration not stated)
inactive: [1] -12.4% | [2] -1.1% | [3] -4% | [4] -21% | [5] 8.8% | [6] 14.5%

C=C1C(=O)OC2CC3(C)OC3CC/C(C)=C/C(OC(C)=O)C12 (configuration not stated)
inactive: [1] 27.1% | [2] 37.4% | [3] 29.6% | [4] 21.1% | [5] 45.1% | [6] 38%

Cc1nccn1-c1ccc(Cl)cc1N=Cc1ccc(N(CCCl)CCCl)cc1Cl
active: [6] 71.5%
inactive: [1] 38.4% | [2] 47.5% | [3] 68.5% | [4] 33.8% | [5] 43%

O=C(O)C1C(C(=O)O)C2(Cl)C(Cl)=C(Cl)C1(Cl)C2(Cl)Cl.[Cd] (configuration not stated)
inactive: [1] 61.4% | [2] 13.9% | [3] -0.2% | [4] -14.7% | [5] -6.75% | [6] 19.4%

NC(CNC(=O)CBr)C(=O)O (configuration not stated)
inactive: [1] 6.9% | [2] 18.1% | [3] -3.25% | [4] 8.9% | [5] -4.1% | [6] -35.2%

O=C(NC1CCCCC1)c1c(O)[nH]c(=S)[nH]c1=O
inactive: [1] -20.4% | [2] -0.3% | [3] 14.8% | [4] 12.2% | [5] -4.9% | [6] -0.55%

O=C(O)CCC(=O)O.[Ni]
inactive: [1] -29.1% | [2] -17.1% | [3] -27% | [4] -36.5% | [5] -31.2% | [6] -18.3%

CNCC(=O)c1ccc(O)c(O)c1
inactive: [1] 2.4% | [2] -10.1% | [3] -30.6% | [4] -9.35% | [5] -38.9% | [6] -6.75%

O=[N+]([O-])c1ccc(SCl)c([N+](=O)[O-])c1
inactive: [1] 31.9% | [2] 11.1% | [3] 18.8% | [4] 14.6% | [5] 31.9% | [6] 17.9%

COc1cc(C2c3cc4c(cc3C(O)[C@H]3COC(=O)C23)OCO4)cc(OC)c1O (some centres not stated)
inactive: [1] -38.8% | [2] -50.8% | [3] -27.1% | [4] -1.8% | [5] -13.9% | [6] 38.6%

CC1=CC2C(C=C1)S(=O)(=O)N1CC21c1ccccc1 (configuration not stated)
inactive: [1] 20.9% | [2] -31.4% | [3] -11% | [4] -8.3% | [5] -20.6% | [6] -3.9%

O=C(N/N=C/c1cc(Br)cc(Br)c1[O-])c1ccccc1O.O=C(N/N=C/c1cc(Br)cc(Br)c1[O-])c1ccccc1O.[Fe+2]
inactive: [1] 20.4% | [2] 21.7% | [3] 52% | [4] -34.8% | [5] 34.4% | [6] 43.8%

CC(CC(C#N)(c1ccccc1)c1ccccc1)[N+]1(C)CCCCCCC1 (configuration not stated)
inactive: [1] 11.9% | [2] 1.2% | [3] 2.85% | [4] 1.65% | [5] 1.35% | [6] 19%

COC(=O)N/N=C(/CCN1CCCC1)CC(c1ccccc1)c1c(O)c2ccccc2oc1=O (configuration not stated)
inactive: [1] 19.4% | [2] -4.45% | [3] 10% | [4] 9.2% | [5] 8.7% | [6] 14.9%

O=C(Cc1ccccc1)OCCBr
inactive: [1] -8.95% | [2] 4.65% | [3] 0.95% | [4] 15.1% | [5] -16.2% | [6] -2.05%

O.O=S(=O)(O)O.[Co+3].[NH2-].[NH2-].[NH2-].[NH2-].[OH-]
inactive: [1] 31.2% | [2] 10.7% | [3] 8.6% | [4] 29.2% | [5] 12.4% | [6] 21.5%
